Inhibition data for 32 molecules are collected here from ChEMBL document CHEMBL4513146, “CO-ADD screening of Karazin Kharkiv National University (Ukraine) compounds”.

Results with a measured potency or affinity are listed apart.

The test system of one test is Staphylococcus aureus. Particulars: Concentration 32 ug.mL-1;; ASSAY_TEST Inhibition of Bacterial Growth; detection method Absorption (OD600); MEDIA CAMHB; plate type 384well; NBS; CORNING #3640; time 18 hr.
A further test relates to Escherichia coli. Particulars: Concentration 32 ug.mL-1;; ASSAY_TEST Inhibition of Bacterial Growth; detection method Absorption (OD600); MEDIA CAMHB; plate type 384well; NBS; CORNING #3640; time 18 hr.

In general, Inhibition refers to the relative decrease from the control value, in per cent. As to `COc1ccc(-c2cc3c4nn(CC(=O)Nc5cc(C)ccc5C)c(=O)n4ccn3n2)cc1`, the Inhibition in the test with Staphylococcus aureus was 3.16%; in the test with Escherichia coli it was 2.02%.
The matching figures for `O=C(Cn1nc2c3c4c(sc3ncn2c1=O)CCCC4)NCc1ccc(F)cc1`: 8.69% and -4.83%.
For `Cc1cc(C)cc(Oc2nccn3c(=O)n(CC(=O)Nc4cccc(Cl)c4)nc23)c1`, in that order: -12.18% and -3.44%.
For `Cc1ccccc1NC(=O)Cn1nc2ccc(SC3CCCCC3)nn2c1=O`, in that order: 2.21% and -7.39%.
Regarding `CCCCOc1ccc(-c2cc3c4nnc(SCC(=O)N(C)c5ccc(F)cc5)n4ccn3n2)cc1`, the Inhibition is listed as -20.91% with Staphylococcus aureus and -5.6% in the test with Escherichia coli.
The matching figures for `COc1cc(NC(=O)Cn2nc3ccc(-c4ccc(Cl)cc4)nn3c2=O)cc(OC)c1`: -2.47% and -10.38%.
For `COc1cc(NC(=O)Cn2nc3ccc(C(=O)NCc4ccccc4)cn3c2=O)cc(OC)c1OC`, in that order: -6.97% and -8.69%.
Consider `CCCNC(=O)Cn1nc2n(Cc3ccco3)c(=O)c3sccc3n2c1=O`, for which the Inhibition was 2.17% in the test on Staphylococcus aureus and -0.94% in the test with Escherichia coli.
With `Cc1ccc(Cn2c(=O)c3ccccc3n3c(=O)n(CC(=O)Nc4ccc5c(c4)OCCO5)nc23)cc1`, the results for the Inhibition in the test on Staphylococcus aureus and in the test with Escherichia coli were 6.52% and 1.04%, respectively.
For `COC(=O)c1ccc(NC(=O)Cn2nc3c4cc(-c5ccc(Cl)cc5)nn4ccn3c2=O)cc1`, in that order: 1.97% and 4.04%.
The matching figures for `Cc1ccc(NC(=O)Cn2nc3c(Oc4ccccc4Cl)nccn3c2=O)cc1F`: 7.48% and -2.62%.
The matching figures for `COC(=O)c1cccc(NC(=O)Cn2nc3c(N4CCCCCC4)nccn3c2=O)c1`: -4.81% and -10.52%.
For the molecule `Cc1c(Cl)cccc1NC(=O)Cn1nc2c(SCc3ccccc3)nccn2c1=O`, the figures for the Inhibition with Staphylococcus aureus and in the test on Escherichia coli were 2.18% and -6.95%, respectively.
For `COc1ccc(C(=O)CSc2nnc3c(=O)n(-c4ccc(F)c(F)c4)ccn23)cc1`, in that order: 14.04% and -0.82%.
For `Cc1oc(-c2ccccc2)nc1CSc1nc2ccccc2n2c(C(C)C)nnc12`, in that order: -2.26% and -5.26%.
The matching figures for `CC(C)c1ccc(N(Cc2ccc(Cl)cc2)S(=O)(=O)c2cccn3cnnc23)cc1`: 8.06% and 3.76%.
With `Cc1cccc(Oc2nccn3c(=O)n(CC(=O)Nc4cccc(C(F)(F)F)c4)nc23)c1C`, the values for the Inhibition with Staphylococcus aureus and in the test on Escherichia coli were 4.71% and -4.64%, respectively.
The matching figures for `Cc1ccc(-c2ccc3nn(Cc4ccc(N5CCCC5=O)cc4)c(=O)n3n2)cc1`: 5.05% and -5.45%.
The matching figures for `CCOC(=O)c1ccccc1NC(=O)Cn1nc2c(Oc3ccc(C)cc3)nccn2c1=O`: -14.8% and -17.92%.
Take `Cc1ccc(-c2ccc3nn(CC(=O)Nc4ccc(C#N)cc4)c(=O)n3n2)cc1C`: the results for the Inhibition in the test on Staphylococcus aureus and in the test with Escherichia coli were 8.65% and 0.46%, respectively.
The matching figures for `O=C1CCCN1c1ccc(Cn2nc3ccc(-c4ccccc4)nn3c2=O)cc1`: -3.3% and -6.97%.
For `COc1cccc(Sc2nc3ccccc3n3c(=O)n(CC(=O)Nc4cc(C)cc(C)c4)nc23)c1`, in that order: 0.14% and 3.24%.
The matching figures for `COc1ccc(C(=O)CSc2nnc3c(=O)n(-c4ccc(F)cc4)ccn23)cc1OC`: 16.25% and -2.12%.
As for `O=c1c2nnc(-c3ccc([N+](=O)[O-])cc3)n2ccn1-c1ccc(F)c(F)c1`, the Inhibition in the test with Staphylococcus aureus is given as -6.17%; in the test on Escherichia coli, -1.2%.
For `O=C(Cn1nc2c3c4c(sc3ncn2c1=O)CCCC4)Nc1ccc2c(c1)OCO2`, in that order: -0.05% and -3.47%.
Regarding `CCc1ccc(N(Cc2ccc(F)cc2)S(=O)(=O)c2cccn3c(C)nnc23)cc1`, the Inhibition with Staphylococcus aureus was 6.87%; in the test on Escherichia coli, -8.04%.
For `CC(=O)c1ccc(NC(=O)Cn2c(=O)c3nnc(C(C)C)n3c3ccccc32)cc1`, in that order: 5.44% and -3.86%.
The matching figures for `O=C(Cn1nc2c3cc(-c4ccc(F)cc4)nn3ccn2c1=O)Nc1ccc(Br)cc1`: -9.12% and -9.31%.
The matching figures for `Cc1ccc(NC(=O)Cn2nc3c(N4CCCC(C)C4)nccn3c2=O)cc1C` (centres undefined): -5.07% and -2.82%.
As to `COc1ccc(-c2cc3c4nn(CC(=O)NCc5ccc(Cl)cc5)c(=O)n4ccn3n2)cc1`, the Inhibition is on record as 12.72% in the test with Staphylococcus aureus and 5.93% in the test on Escherichia coli.
With `O=C(CCc1nnc2c3cc(-c4ccc(F)cc4)nn3ccn12)N1CCC(Cc2ccccc2)CC1`, the Inhibition was 6.97% in the test with Staphylococcus aureus and -0.02% with Escherichia coli.
For `COc1ccccc1-n1ccn2c(SCC#N)nnc2c1=O`, in that order: 15.53% and 0.38%.
